# According to PubChem BioAssay AID1117290 (Broad Institute, 2014):
# Results with a measured potency or affinity are listed apart. A number with no mark means an inactive call. Activity calls are given as the source filed them.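 Rule for the calls: active = every replicate test called active, each showing a drop in signal with a fitted potency within twice the top tested dose; inconclusive = tests disagree, or fits are weak, flat midrange or poor; inactive = every test flat, rising or fitted past the limit.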
# Assay: A549 cell cytotoxicity, dose response, cytotoxicity control, CellTiter-Glo luminescence, dry powder, set 18 (AID 1117290)
# Conditions: A549 viability, CellTiter-Glo ATP luminescence, 72 h; series mostly up to 26 µM; activity change, negative = cytotoxicity: at the top concentration
SMILES,"activity change, negative = cytotoxicity [%]",outcome
O=S(=O)(O)c1ccc(N2N=C(c3ccccc3)CC2c2ccccc2)cc1 (stereo unspecified),-2.2,–
CC(=O)N1CCN(C(=O)C2(NC(=O)Nc3ccccc3F)CCCCC2)CC1,–,inactive
Cc1ccc(NC(=O)NC2(C(=O)N3CCN(c4ccccc4)CC3)CCCCC2)cc1,-10.4,–
CC(=O)N1CCN(C(=O)C2(NC(=O)Nc3ccc(C(F)(F)F)cc3)CCCC2)CC1,-19.7,–
CC(=O)N1CCN(C(=O)C2(NC(=O)Nc3ccc(C(F)(F)F)cc3)CCCCC2)CC1,-16,–
COc1ccc(C(=O)O)cc1S(=O)(=O)Nc1cc(C(F)(F)F)ccc1N(C)C,-9.63,–
CC(=O)N1CCN(C(=O)C(C)(C)NC(=O)Nc2ccc(C)cc2)CC1,-8.05,–
O=C(Nc1cc(C(F)(F)F)ccc1N1CCCCC1)c1ccc(S(=O)(=O)O)cc1,3.15,–
COc1ccc(C(=O)Nc2cc(C(F)(F)F)ccc2N2CCCCC2)cc1S(=O)(=O)O,-16.3,–
O=S(=O)(Nc1cc(C(F)(F)F)ccc1N1CCCCC1)c1ccc(F)cc1,-15.4,–
COc1ccc(C(=O)Nc2cccc(C(F)(F)F)c2)cc1S(=O)(=O)O,-21.9,–
O=S(=O)(Nc1cc(C(F)(F)F)ccc1N1CCCCC1)c1ccc(C(F)(F)F)cc1,-23.7,–
O=[N+]([O-])c1ccc(S(=O)(=O)Nc2cc(C(F)(F)F)ccc2N2CCCCC2)c([N+](=O)[O-])c1,-4.1,–
CC(=O)N1CCN(C(=O)CNC(=O)Nc2ccc(C)cc2)CC1,-10.5,–
CC(=O)N1CCN(C(=O)C2(NC(=O)Nc3cccc(F)c3)CCCCC2)CC1,-10.3,–
Cc1ccccc1S(=O)(=O)Nc1cc(C(F)(F)F)ccc1N1CCCCC1,-9.98,–
O=S(=O)(Nc1cc(C(F)(F)F)ccc1N1CCCCC1)c1cc(Cl)cc(Cl)c1,-32.2,–
CC(=O)N1CCN(C(=O)C2(NC(=O)Nc3ccc(C(C)C)cc3)CCCCC2)CC1,-15.8,–
CC(=O)N1CCN(C(=O)C2(NC(=O)NCCc3ccccc3)CCCCC2)CC1,-20.8,–
COc1ccc(C(=O)Nc2cc(C(F)(F)F)ccc2N2CCOCC2)cc1S(=O)(=O)O,-6.57,–
O=S(=O)(Nc1cc(C(F)(F)F)ccc1N1CCCCC1)c1ccccc1,-6.73,–
N#Cc1ccc(S(=O)(=O)Nc2cc(C(F)(F)F)ccc2N2CCCCC2)cc1,-14.7,–
CC(=O)N1CCN(C(=O)[C@@H]2CCN2C(=O)Nc2ccc(C)cc2)CC1,-11.2,–
CC(=O)N1CCN(C(=O)C2(NC(=O)Nc3ccc(C)cc3)CC2)CC1,-14.1,–
CC(=O)N1CCN(C(=O)C2(NC(=O)Nc3ccc(F)cc3)CCCCC2)CC1,-14.3,–
COc1ccc(C(=O)Nc2cc(F)ccc2N2CCCCC2)cc1S(=O)(=O)O,-18.2,–
